Screens as filed in PubChem.
Most compounds without a hit are left out; they make up all but 3.7% or so of the library.
Sm TGR inh: S. mansoni TGR enzyme inhibition; AID 485364; Q962Y6; purified TGR, DTNB reduction, TNB absorbance 405 nm; 3% of 360,000 active; Potency, µM (series often up to 114 µM), for inactives: top-dose activity change, negative = inhibition, usual class: inhibitors; note: nearly all actives have a fitted effect of over 60% in size
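First, TGR (20 nM dispensed) and NADPH were mixed with compound. Second, a 15 min room-temperature incubation followed. Third, further NADPH and then DTNB were added to start the reaction. Finally, TNB absorbance was monitored kinetically.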
TbPYK inhibitor: inhibitors of Trypanosoma brucei pyruvate kinase; Q57TT1; 0.12% of 410,000 active; AID 624173; Potency, µM (doses to about 76.8 µM), for the others: top-dose activity, negative = inhibition, hits mostly inhibitors; TbPYK enzyme, Kinase-Glo Plus ATP luminescence, 45 min; note: nearly all actives have a fitted effect of over 50% in size
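In this concentration-response screen, enzyme-free wells defined baseline while DMSO plates tracked drift. Each reaction combined TbPYK, substrate, compound and 130 uM ADP for 45 min at room temperature. Kinase-Glo Plus luminescence gave the signal.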
RE007 growth inh: less growth of the S. pombe RE007 Vpr strain; S. pombe RE007 Vpr strain, BacTiter-Glo ATP luminescence, 24 h; 0.21% of 360,000 active; Potency, µM (doses to about 92.2 µM), inactives show at the highest dose activity change, negative = less growth, most hits filed as inhibitors; active = well fitted falling curve with a large enough effect; inconclusive = small, poorly fitted or top-dose-only effect; inactive = no such curve, though single readings can be large or run the other way; note: nearly all actives have a fitted effect of over 50% in size
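Fission yeast RE007 carrying one integrated HIV-1 vpr copy, seeded at OD 0.01 in PMG+AL medium with 23 nL pinned compound. Grown 24 h at 30 degrees; viability read by BacTiter-Glo luminescence after 5 min.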
FMDV inh: foot and mouth disease virus antiviral activity; 1.2% of 410,000 active; Potency, µM (series often up to 57.9 µM), for the others: at the highest dose activity change, negative = inhibition, usual class: inhibitors; FMDV antiviral cell-based qHTS; calls by dose curve; tested in HEK293T cells; note: read-out not given here; nearly all actives have a fitted effect of over 45% in size
The depositor's hits bear a star; ? = inconclusive; . = no result given; ! = a repeat was not active; [ ] = dose if it differs, or a comment. Unless noted, calls come from the whole dose curve; as a rule, active = well fitted curve in the direction sought with a large enough effect; inconclusive = small, poorly fitted or top-dose-only effect, or another doubt; inactive = no such curve, though single readings can be large; an effect the other way counts as inactive or inconclusive. % is set by controls: 0 for no effect and ±100 for the full control effect; potency is the fitted concentration of half-maximal effect.

SMILES	Sm TGR inh	TbPYK inhibitor	RE007 growth inh	FMDV inh
CCc1ccc(NC(=O)C(=O)NCCc2csc(-c3cccc(F)c3)n2)cc1	3%	4%	.	-21%
Cc1cc(C(=O)CCl)c(C)n1-c1ccon1	11µM*	-22%	-4%	22µM*
O=C(Nc1nc2n(n1)C(c1ccc(Cl)cc1)C=C(c1ccccc1)N2)c1ccco1 (centres undefined)	-9%	-10%	.	-18%
O=C(Nc1cccc(N2C(=O)C=CC2=O)c1)c1cccs1	0.4µM*	.	.	.
Cc1ccc2c(CN3CCCCC3CCO)cc(=O)oc2c1 (centres undefined)	25µM*	-9%	18%	1%
Cc1cc(N2CCN(c3nc4ccccc4s3)CC2)n2ncnc2n1	0%	0%	-5%	11µM*
O=C(CCn1cccc1)Nc1cccc(F)c1	35µM*	-12%	-12%	2%
C=CCc1cc(C=C2C(=O)N(C)C(=O)N(C)C2=O)cc(OCC)c1OCc1ccccc1	32µM*	?	-9%	-29%
CC1(OC(=O)CCc2ccccc2)C(=O)C=C2C=C(c3ccc(C#N)cc3)N(Cc3ccccc3)C=C2C1=O (centres undefined)	?	1%	14%	-14%
Fc1cccc(NCc2ccccc2-c2nnc(-c3ccccc3Cl)o2)c1	5%	2%	.	44%
Cc1nn(-c2ccccc2)c2c1C(c1ccncc1)C(C#N)=C(N)O2 (centres undefined)	-33%	-7%	?	-24%
COc1ccc(NC(=O)c2ccc(-n3c(C)ccc3C)cc2)c(OC)c1	28µM*	0%	8%	-21%
CC1Cc2ccccc2N1CC(=O)Nc1ccc(N2CCOCC2)cc1 (centres undefined)	-3%	-5%	4%	17%
CCOC(=O)c1c[nH]c(=S)n(-c2ccccc2)c1=O	-9%	-5%	3%	11%
O=C(N/N=C/c1ccc([N+](=O)[O-])o1)C(O)c1ccccc1 (centres undefined)	45µM*	-3%	5%	-4%
Cc1cc(C)cc(CN2CCOc3ccc(CN4CCC(O)(c5cccnc5)CC4)cc3C2)c1	.	.	.	-19%
CN1CCCN(C(=O)[C@@H]2C[C@@H](Sc3nc4ccccc4[nH]3)CN2Cc2ccc(-c3ccccc3)cc2)CC1	.	.	.	-4%
COc1cc2c(cc1OC)[C@@H](Cc1ccc(OCCC#N)cc1)N(C)CC2	50µM*	-9%	34%	-9%
CN(C)c1ncc2nc(-c3ccccc3)c(=O)n(CCc3ccccc3)c2n1	.	.	.	-12%
Nc1ncnc(Sc2ccccc2)c1[N+](=O)[O-]	13µM*	-6%	-25%	-6%
O=S(=O)(c1ccccc1)c1nc(-c2ccco2)oc1NCc1ccccc1	35µM*	0%	-15%	19%
Cc1nc2ccccc2c(=O)n1-c1cccc(NC(=O)c2cccs2)c1	4%	6%	1%	-17%
O=c1c2c([N+](=O)[O-])cc([N+](=O)[O-])cc2sn1-c1ccc(Br)cc1	?	4µM*	-87%	14%
COC(=O)c1csc(C(=O)c2c[nH]c3ccccc23)n1	.	-1%	.	-11%
O=C(Cn1c(SCc2ccc(F)cc2)nc2cccnc21)Nc1ccccc1F	-1%	4%	.	6%
SMILES	Sm TGR inh	TbPYK inhibitor	RE007 growth inh	FMDV inh
Cc1c(C(=O)OCC2CCCO2)[nH]c2c1C(=O)CC(c1ccc(N(C)C)cc1)C2 (centres undefined)	-12%	-2%	11%	20µM*
COc1ccc(S(=O)(=O)c2cnc3ccccc3n2)cc1	?	-2%	8%	-11%
CCc1ccc(NC(=O)CSc2ccc(-c3sc(-c4ccccc4)nc3C)nn2)cc1	-2%	-9%	.	-4%
Cc1ccccc1-c1nc(CNC(=O)NC2CCCCC2)c(C)o1	-5%	-3%	.	28%
Cc1c(C(=O)c2ccc(F)cc2)c2ccccn2c1CCc1ccccn1	-26%	-5%	-21%	40µM*
O=S(=O)(c1ccccc1F)N1CCN(Cc2cc3c(cc2O)OCO3)CC1	0.71µM*	-2%	-22%	-8%
COc1ccc(NC2=CC(c3ccc(OC)c(OC)c3)N(c3ccc(OC)cc3)C2=O)cc1 (centres undefined)	-32%	-16%	.	-15%
C=CCOC(=O)C(=O)/C=C/c1ccc2c(c1)Cc1ccccc1-2	-14%	-3%	-6%	11%
O=C(NCCc1ccccc1)c1ccc2c(c1)OCCO2	0%	-10%	14%	1.8µM*
